Assay results: PubChem BioAssay (NCI)
About 83,000 compounds went through this panel and 20% of them were active in at least one assay; those are over-represented in the sample as a whole.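 The endpoint reported here, percent growth, reads 100 for growth as untreated, 0 for no net growth and -100 for all cells dead.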 Unmarked numbers belong to inactive results. Active and inactive are the calls of the source. How the source made its calls: active means growth percent below 10; inactive means the rest.

Tests used:
Experiment in all cases: NCI-60 one-dose screen, 48 h (100 = growth as untreated, 0 = no growth, -100 = all killed)
Conditions in all cases: 10 µM unless noted
SK-MEL-2 melanoma = system: SK-MEL-2 melanoma
SN12C renal = system: SN12C renal
TK-10 renal = system: TK-10 renal
ACHN renal = system: ACHN renal
CAKI-1 renal = system: CAKI-1 renal
A498 renal = system: A498 renal
CCRF-CEM leukemia = system: CCRF-CEM leukemia
MOLT-4 leukemia = system: MOLT-4 leukemia
UO-31 renal = system: UO-31 renal
EKVX NSCLC = system: EKVX NSCLC

| Structure (SMILES) | growth (SK-MEL-2 melanoma) | growth (SN12C renal) | growth (TK-10 renal) | growth (ACHN renal) | growth (CAKI-1 renal) | growth (A498 renal) | growth (CCRF-CEM leukemia) | growth (MOLT-4 leukemia) | growth (UO-31 renal) | growth (EKVX NSCLC) |
| --- | --- | --- | --- | --- | --- | --- | --- | --- | --- | --- |
| CN(C)CC(C)(CN(C)C)C(=O)/C=C/c1c(Cl)cccc1Cl | 79.7% | 50.9% | -8.98% (active) | -100% (active) | 52.7% | 119% | -4.65% (active) | -19.3% (active) | – | – |
| Cc1cc(C)c(C#N)c(Sc2nc(C)c([N+](=O)[O-])c(C)c2C#N)n1 | 69.4% | 47.4% | 75.2% | – | 0.956% (active) | 110% | – | 39.7% | 39.3% | – |
| COc1cc([C@@H]2c3cc4c(cc3[C@H](OC3OC5COC(c6ccccc6)OC5C(O)C3O)[C@H]3COC(=O)[C@H]23)OCO4)cc(OC)c1OC (stereo not given in full) | 2.6% (active) | 41.8% | – | 32.6% | 31% | 26.2% | 16.2% | -7.44% (active) | 35.2% | – |
| CCOc1ccc2c(c1)/C(=C\C=C\C1CC(C)C3CC(OCC)CCC3N1CC)CC(C)N2CC (stereo not given) | -54.6% (active) | 6.7% (active) | – | 12% | 17.9% | 15% | -40.3% (active) | -42.5% (active) | 0.241% (active) | – |
| CC1(O)CCCCCC1 | 105% | 99.9% | 99.5% | 103% | 101% | – | 92.7% | 92.8% | 82.6% | – |
| CCCCCCCCCCCCN1C(C)=CS/C1=C\C=C\c1scc(C)[n+]1CCCCCCCCCCCC | 1.51% (active) | 18.2% | 11.9% | – | 27.5% | – | 20% | 11.1% | 62.6% | – |
| COc1ccc(C(OCC2OC(n3ccc(NC(=O)c4ccccc4)nc3=O)C(O)C2O)(c2ccccc2)c2ccccc2)cc1 (stereo not given) | 90.1% | -38.2% (active) | 81.5% | 47.3% | 55% | – | 47.1% | 3.18% (active) | 22.7% | – |
| CCCCCCCCCCCC(=O)OC(C)C(=O)NCCCC (stereo not given) | 108% | 102% | 90.8% | – | 99.1% | – | 101% | 87.7% | 94.5% | – |
| Cc1ccc(Nc2ccc(O)c3c2C(=O)c2c(O)ccc(Nc4ccc(C)cc4)c2C3=O)cc1 | 118% | 106% | – | – | 92.9% | 97.4% | 95.5% | 109% | 82.7% | – |
| CC1CC(C)(C)OB(OC(C)CC(C)(C)OB2OC(C)CC(C)(C)O2)O1 (stereo not given) | 103% | 101% | 93.6% | – | 105% | 118% | 104% | 99.2% | 90.9% | – |
| CCc1oc2ccccc2c1C(=O)c1cc(Br)c(O)c(Br)c1 | 59.6% | 78.4% | 125% | – | 63.6% | 67.2% | – | 83.9% | 84.3% | – |
| Oc1c(C(Nc2ccccc2)c2ccccc2)ccc2cccnc12 (stereo not given) | 48% | 54.6% | 49.4% | 42.9% | 29.1% | – | 17.7% | 21.2% | 36.9% | – |
| CCOC(=O)NC(/C=C/c1ccccc1)NC(=O)OCC | 104% | 99% | 100% | – | 94.5% | 89.3% | 98.4% | 98.7% | 91.2% | – |
| Clc1ccccc1C(c1ccccc1)(c1ccccc1)n1ccnc1 | – | 48.2% | – | 32.7% | 20.6% | – | 21.5% | 17.3% | 12.1% | 25.9% |
| Cc1cc(Br)c2nsnc2c1[N+](=O)[O-] | – | 29.4% | 36% | 36.2% | -34.5% (active) | 99.2% | 20.1% | 39.4% | 40.2% | 106% |
| CCCCCCCCc1cc(Cl)c(O)c(Cl)c1 | – | 103% | 113% | – | 89.6% | 108% | 111% | 98.2% | 97.2% | 98.9% |
| Oc1ccc2ccccc2c1N=Nc1nccs1 | – | 34.4% | -14% (active) | 10.3% | -31.1% (active) | 136% | -7.19% (active) | -4.26% (active) | 59.3% | -9.54% (active) |
| CCCCCCCCCCCC1N=C(N)N=C(N)N1c1cccc(Br)c1 (stereo not given) | – | 8.08% (active) | -45% (active) | 25.3% | 80.5% | 76.1% | – | -16.5% (active) | 71.9% | 43.2% |
| CC(/C=N/NC(N)=S)Cc1ccc(C(C)C)cc1 (stereo not given) | – | 69.8% | 99.6% | 103% | 58.7% | 51% | – | 67.7% | 45% | 80.5% |
| O=C(Nc1ccc(Cl)c(Cl)c1)OCc1ccco1 | – | 48.8% | 58.2% | 32.5% | 25.4% | 71.5% | 39.3% | 34.1% | 36.1% | 56.9% |
| OC(c1cc(C23CC4CC(CC(C4)C2)C3)nc2c(Cl)cc(Cl)cc12)C1CCCCN1 (stereo not given) | – | -61.4% (active) | -88.1% (active) | -70.1% (active) | -54.5% (active) | -1.09% (active) | -45.3% (active) | -53.2% (active) | -83.3% (active) | -33.6% (active) |
| CC1=CC(=O)C=CC1(C)C(Cl)(Cl)Cl (stereo not given) | – | 88.8% | 80.2% | 97.3% | 104% | 87.6% | 94.9% | 93.9% | 92% | 100% |
| C/C(=N/NC(N)=S)c1ccc(C)cc1 | – | 87.4% | 102% | – | 99.8% | 94.7% | 43.3% | 63.9% | 68.1% | 53.9% |
| O=C(c1ccccc1)C(O)C(Br)(CBr)c1ccccc1 (stereo not given) | – | 91.6% | 87.6% | 93.2% | 102% | – | 50% | 75.1% | 96.3% | 108% |
| COC(=O)C(=[N+]=[N-])C(=O)c1ccc([N+](=O)[O-])o1 | – | 90.9% | – | – | 104% | 69.1% | 83.9% | 93.6% | 89.7% | 111% |
| CC(=O)c1c(O)c(C)c(O)c2c1OC1=CC(=O)C(C(C)=O)C(=O)C12C (stereo not given) | – | 143% | 103% | – | 74.2% | 76.3% | – | 71.9% | 58.7% | 51.9% |
| CCN(CC)CCNc1ccc([N+](=O)[O-])c2sc3ccccc3c(=O)c12 | – | 28.5% | 63.7% | 6.41% (active) | -0.017% (active) | 43.7% | 38% | 12.1% | -10% (active) | 23.1% |
| COC(=O)c1cc([N+](=O)[O-])cc([N+](=O)[O-])c1Cl | – | 99.8% | -41.3% (active) | 15.6% | – | – | – | 26.6% | 79.1% | 98.1% |
